From PubChem BioAssay
Only some compounds are listed: those with a hit (about 4% of all), similar ones and a draw of the others.
TROY NFkB inh: blocks TROY-dependent signaling in reporter cells; Q293 LMP1-TROYcd NF-kB luciferase reporter, 4 h; AID 1347056; actives 0.98% (n = 360,000); inhibition, % at 10 µM;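 active = compounds whose plate-normalised and pattern-corrected inhibition of the luciferase reporter signal at the single screening dose is 50% or more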
KKLEB cytotox: CF airway cell cytotoxicity counter-screen. AID 602141. KKLEB CF airway cells viability, ATPlite luminescence, overnight; stronger effect = lower value; cells stimulated with P. aeruginosa culture filtrate. actives 0.36% (n = 360,000). activity change (cytotoxicity), % at 5 µM;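 active = corrected activity change at or below -50% at 5 µM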
Peg3 prom inh: inhibitors of Peg3 promoter | HeLa PEG-Prom luciferase reporter, luminescence, overnight | inhibition, % at 20 µM | actives 1.7% (n = 360,000) | AID 588405;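 active = inhibition of at least 50% at 20 µM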
CF NFkB block: cystic fibrosis NF-kB activation inhibition | KKLEB NF-kB-GFP reporter, PAF-induced, GFP fluorescence overnight | inhibition, % at 5 µM | actives 0.86% (n = 360,000);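 active = at least 50% inhibition at 5 µM, scaled per plate between neutral and stimulator controls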;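 also: PAF is a Pseudomonas aeruginosa culture filtrate used as stimulus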
TWEAK-Fn14 inh: blocks TWEAK-Fn14 interaction in a reporter cell assay. TWEAK-stimulated Fn14 reporter cells, luciferase luminescence, 8 h. AID 1159606. actives 2% (n = 360,000). inhibition, % at 10 µM; in the data active = inhibition above about 50%
HIF-2a inh: blocks HIF-2a reporter activity | 786-0 RCC cells HIF-2a reporter, luciferase luminescence, overnight | AID 624352 | actives 0.72% (n = 360,000) | inhibition, % at 18.8 µM;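 active = inhibition of the luminescence signal of 40% or more relative to plate controls, in a single-dose primary screen at 18.75 µM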
A number is an active result; - = inactive; . = no result shown.

SMILES | TROY NFkB inh | KKLEB cytotox | Peg3 prom inh | CF NFkB block | TWEAK-Fn14 inh | HIF-2a inh
CC1CC(C)CN(C(=O)CCCNC(=O)c2ccc(Cl)cc2)C1 (configuration not stated) | - | - | - | - | - | -
CC1CN(c2sc(S(C)(=O)=O)nc2S(=O)(=O)c2ccc(Cl)cc2)CC(C)O1 (configuration not stated) | - | - | - | - | 57.0 | -
OC[C@H]1O[C@@H](n2cnc3c(Nc4ccccc4)ncnc32)[C@H](O)[C@@H]1O | - | - | - | - | - | -
CCOC(=O)OCC(=O)C1(O)CCC2C3CCC4=CC(=O)CCC4(C)C3C(O)CC21C (configuration not stated) | - | - | - | 67.5 | - | -
CCN(CC)S(=O)(=O)c1ccc2[nH]cc(C(=O)NCCN3CCCCCC3)c(=O)c2c1 | - | - | - | - | - | -
CC[C@H](C)[C@@H]1OC(=O)[C@@H](C)[C@@H](CC)NC(=O)[C@H](C)N(C)C(=O)C(C)(C)C(=O)C(C)NC(=O)[C@H](Cc2ccccc2)N(C)C(=O)[C@H](C(C)C)N(C)C(=O)CNC(=O)[C@H](CC(C)C)N(C)C(=O)CNC1=O (some centres not stated) | - | -96.6 | 87.2 | 90.6 | - | -
CC(C(=O)O)c1ccc(N2Cc3ccccc3C2=O)cc1 (configuration not stated) | - | - | - | - | 70 | -
O=C(Nc1cccc(S(=O)(=O)NC2=NCCCCC2)c1)c1ccc(Cl)cc1 | - | - | - | - | - | -
O=C1N=c2ccccc2=C1c1sc(=S)n(NC(=O)c2ccccc2)c1O | - | - | - | - | - | -
CCc1ccc(N2CC(C(=O)Nc3cccc(C(=O)NC4CC4)c3)CC2=O)cc1 (configuration not stated) | - | - | - | - | - | -
O=C(/C=C/c1ccc(Cl)c([N+](=O)[O-])c1)Nc1ccc(N2CCCC2)c(Cl)c1 | - | - | - | - | - | -
OC(Cc1cccc(Br)c1)c1ncc(-c2cccc(C(F)(F)F)c2)[nH]1 (configuration not stated) | - | - | 50.4 | - | - | -
COc1ccc(C=CC(=O)c2c(OC)cc(OC)c(OC)c2O)cc1 | - | - | - | - | 68 | -
CN(C)c1ccc2nc3ccc(=O)cc-3sc2c1 | - | - | - | 52 | - | -
Cc1cccc2sc(NNC(=O)c3cc(-c4cccs4)nc4ccccc34)nc12 | - | - | 56 | - | 88 | -
CCCCN1C(=O)/C(=C/C=C2\Oc3ccccc3N2CC)SC1=S | - | - | - | - | - | -
O=C(COc1ccc(/C=C\[N+](=O)[O-])cc1)N1CCOCC1 | - | - | - | - | - | -
COc1ccccc1-c1ccc([C@@H]2C[C@H]3[C@@H](CN2)CON3C)cc1 | - | - | - | - | - | -
Cc1ccc(S(=O)(=O)N(C)C)cc1NC(=O)COC(=O)C1CC1 | - | - | - | - | - | -
CCN1CCN(c2ccc(S(=O)(=O)N3CCCCC3)cc2NC(=O)/C=C/c2cccc(OC)c2OC)CC1 | - | - | 68 | - | - | -
COc1ccc(C(=O)/C=C/c2cc(OC)c(O)c(OC)c2)c(F)c1 | - | - | - | - | 56 | -
O=C(CN(C(=O)CNC(=O)c1cccs1)c1ccc(F)cc1)NC1CCCC1 | - | - | - | - | - | -
CCOc1ccc(-n2c(SCC(=O)N3CCc4ccccc43)nnc2-c2c[nH]c3ccccc23)cc1 | - | - | - | - | - | -
COc1ccccc1-c1cc(NC=O)c2ncc(-c3ccc(S(C)(=O)=O)cc3)n2c1 | - | - | - | - | - | -
COCc1cc(CN2CCCC2)c(O)c2ncccc12 | - | - | - | - | - | -
SMILES | TROY NFkB inh | KKLEB cytotox | Peg3 prom inh | CF NFkB block | TWEAK-Fn14 inh | HIF-2a inh
O=C1CCCc2cc3c(cc21)CC1(C3)Cc2cc3c(cc2C1)C(=O)CCC3 | 61 | - | - | - | - | -
Cc1cc(C)cc(-n2c(N)c(C(=O)Nc3c(C)n(C)n(-c4ccccc4)c3=O)c3nc4ccccc4nc32)c1 | - | - | 91 | - | - | -
CC(C)C(=O)Nc1nc(-c2ccc(S(=O)(=O)N3CCOCC3)cc2)cs1 | - | - | - | - | - | -
Cc1cc(C)c2nc(N3CCCC(C(=O)NCCCN4CCOCC4)C3)sc2c1 (configuration not stated) | - | - | - | - | - | -
O=C(O)c1cc(-c2ccccc2)n(-c2ccc(F)cc2)n1 | - | - | 78 | - | - | -
COc1cc2nc(NC(=O)c3ccccc3)sc(=O)c2cc1OC | - | - | - | - | 71.7 | -
FC(F)(F)c1cc(CCN2CCNC[C@@H]2Cc2ccccc2)cc(C(F)(F)F)c1 | - | - | 102.0 | - | - | -
COc1ccc(S(=O)(=O)N2CCCOC2CNC(=O)C(=O)NCc2ccccn2)cc1 (configuration not stated) | - | - | - | - | - | -
Nc1n[nH]c2c1C1(CCCCC1)Cc1ccccc1-2 | - | - | - | - | - | -
CCOC(=S)SCC(=O)Nc1nc(-c2ccc(Br)cc2)cs1 | - | - | - | 66.3 | - | -
Nc1nc(Nc2ccccc2)sc1C(=O)c1ccccc1 | - | - | 91 | 87 | 62 | -
O=C(Nc1ccc(Oc2c(F)c(F)c(F)c(F)c2F)cc1)OC1CCN2Cc3ccccc3N=C12 (configuration not stated) | 61 | - | 109 | - | - | -
CC1(C(=O)Nc2cnc3ccccc3c2)CCN1C(=O)CC(c1ccccc1)c1ccccc1 (configuration not stated) | - | - | - | - | - | -
C/C(=N\OC(=O)c1ccc(Br)cc1)c1ccccn1 | - | - | - | - | - | -
C/C(=N\NC(=O)c1cccc2ccccc12)c1ccccn1 | - | - | - | - | 101 | -
Cc1ccc(C(=O)N2CCN(S(=O)(=O)N3CCCCC3)CC2)cc1 | - | - | - | - | - | -
N=c1cc(C2(O)CCCCC2)n2c(nc3ccccc32)s1 | - | - | - | - | 64.0 | -
CN(Cc1ccc(OC(F)F)cc1)C(=O)/C=C/c1ccc(S(=O)(=O)N2CCOCC2)cc1 | - | - | - | - | - | -
CCOC(=O)c1sc(NC(=O)CSc2nnc(C(C)C)n2CC)nc1C | - | - | 52 | - | - | -
CN(C)CCCN(C(=O)c1ccc2c(c1)CCCC2)c1nc2cc3c(cc2s1)OCO3 | - | - | 57 | - | - | -
CC1(C(=O)NCC2CCCCC2)CCN1C(=O)Cc1ccc(-c2ccccc2)cc1 (configuration not stated) | - | - | - | - | - | -
CC1(Cc2ccc(Cl)cc2)C(=O)Nc2c(Cl)ccc(Cl)c21 (configuration not stated) | - | - | - | - | - | -
CCN1C(=O)C(C(=O)Nc2ccc(OC)cc2)C2CC1(C)Oc1ccccc12 (configuration not stated) | . | - | - | - | 77.8 | -
C=CCOC(=O)C1=C(C)N(C)C(=O)NC1c1cc2c(cc1Br)OCO2 (configuration not stated) | 82 | - | 67 | - | 90 | -
